Rows were chosen to be rich in hits. Some 0.96% of all compounds tested hit in one or more screens of this group.
Phagocytosis inh – inhibitors of macrophage phagocytosis, primary screen, imaging, J774A.1 cells, IgG beads | J774A.1 macrophage IgG-bead phagocytosis | inhibition, % at 5 µM | actives 0.07% (n = 110,000) | AID 1029, 2008;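 active = inhibition above the mean of the plate negative controls plus 5 SD, cut at about 13% in these data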;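 also: phagocytic index as fraction of beads internalized from green versus red external bead signal; plate controls were DMSO negative control for no effect and cytochalasin-D positive control for full effect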
TNAP act mid DEA – human TNAP enzyme activators, primary screen, biochemical, luminescent, intermediate phosphate acceptor level | purified TNAP, CDP-star luminescence, 100 mM DEA, 30 min; active compounds read high; scale: 0 levamisole-inhibited, 1 vehicle-only enzyme | activation factor at 20 µM | 64,000 tested, under 10 active;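 active = activation factor of at least 2 at 20 µM, relative to controls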
Mac1 fbg inh – inhibitors of CD11b/CD18 adhesion to fibrinogen, primary screen, K562 cells, luminescence. inhibition, % at 10 µM. actives 0.54% (n = 93,000). ATPlite luminescence; Mn2+ added to activate the integrin. AID 1497, 2009. Integrin beta-2 (Homo sapiens) + Integrin alpha-M (Homo sapiens), P05107+P11215;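 active = primary inhibition of 50% or more at 10 µM, then 40% or more on retest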
Target sequence (P05107 whole entry, looked up, other chains not shown): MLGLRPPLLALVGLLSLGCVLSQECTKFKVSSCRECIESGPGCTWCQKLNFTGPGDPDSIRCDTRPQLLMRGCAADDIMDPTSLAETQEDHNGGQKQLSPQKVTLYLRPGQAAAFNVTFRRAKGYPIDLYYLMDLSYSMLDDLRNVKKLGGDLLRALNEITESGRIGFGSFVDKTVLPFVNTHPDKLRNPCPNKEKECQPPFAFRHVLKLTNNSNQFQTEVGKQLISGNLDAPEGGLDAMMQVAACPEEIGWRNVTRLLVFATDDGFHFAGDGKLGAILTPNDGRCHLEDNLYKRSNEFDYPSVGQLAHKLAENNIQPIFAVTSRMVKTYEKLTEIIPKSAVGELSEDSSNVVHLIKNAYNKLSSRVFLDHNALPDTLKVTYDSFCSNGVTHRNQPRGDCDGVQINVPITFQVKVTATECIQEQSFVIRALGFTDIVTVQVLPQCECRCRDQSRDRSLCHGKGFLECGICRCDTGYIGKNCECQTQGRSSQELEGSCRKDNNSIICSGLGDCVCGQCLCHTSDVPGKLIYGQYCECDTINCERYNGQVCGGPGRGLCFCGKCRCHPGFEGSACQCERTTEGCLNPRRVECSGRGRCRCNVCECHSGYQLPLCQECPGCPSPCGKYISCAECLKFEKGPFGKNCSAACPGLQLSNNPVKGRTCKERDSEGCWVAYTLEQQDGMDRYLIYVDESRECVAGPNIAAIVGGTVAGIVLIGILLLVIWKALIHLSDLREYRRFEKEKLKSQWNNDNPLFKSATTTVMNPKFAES
Mac1 fbg enh – enhancers of CD11b/CD18 adhesion to fibrinogen, primary screen, K562 cells, luminescence. ATPlite luminescence. actives 0.07% (n = 93,000). AID 1499, 2009. activation, % at 10 µM. Integrin beta-2 (Homo sapiens) + Integrin alpha-M (Homo sapiens), P05107+P11215;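 active = 10 µM primary screen giving 50% or more activity, confirmed by 40% or more on retest at that dose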
FAK inh – FAK kinase inhibitors, primary screen, biochemical; AID 727, 2007; inhibition, %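 (tested at 7 µM)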; actives 0.84% (n = 97,000); biochemical FAK kinase activity assay; in the data active = inhibition above about 19%;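 also: 0% = DMSO and 100% = reference compound high control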
Numbers without * were called inactive; x = not tested or not shown.

SMILES	Phagocytosis inh	TNAP act mid DEA	Mac1 fbg inh	Mac1 fbg enh	FAK inh
Cc1sc2ncnc(N3CCN(CCOc4ccc(Cl)cc4)CC3)c2c1C	-0.8	x	99.4*	-9.2	-0.9
O=C(Nc1nccs1)c1cc2c(s1)CCCCC2	0.6	x	72.3*	-4.6	10.2
COCCNC(=O)c1c(N)n(-c2ccccc2)c2nc3ccccc3nc12	-1.2	x	-6.5	-4.3	4.4
COc1ccc(CNC(=O)C(C)N(Cc2ccco2)C(=O)c2snc(C(N)=O)c2N)cc1 (centres undefined)	-0.5	1	48.4	1.0	10.6
CC1=CC(C)(C)N(S(=O)(=O)c2ccc(C)cc2)c2ccccc21	x	x	51.9*	-4.7	0.1
Cn1c(=O)oc2cc(S(=O)(=O)N3CCCC(C(=O)N4CC=C(c5ccccc5)CC4)C3)ccc21 (centres undefined)	0.2	0.8	60.9*	-3.3	-1.1
Cc1ccc(CNC(=O)c2ccc(OCC3CCCO3)cc2)cc1 (centres undefined)	-2.4	x	x	x	x
COC(=O)c1[nH]c2ccc(C)cc2c1NC(=O)CN1CCCCC1C (centres undefined)	x	0.9	x	x	x
CCOC(=O)c1[nH]c2ccc(OC)cc2c1NC(=O)CCN1CCCC(C)C1 (centres undefined)	0.0	0.9	-6.2	0.9	-2.4
C=CCn1c(C)nc2c(c1=O)c1nc3ccccc3nc1n2-c1ccc(C)cc1	x	1	x	x	x
Brc1ccc(-c2csc(NNC3=NCCCCC3)n2)cc1	-1.5	x	6.0	-1.1	3.7
S=c1[nH]nc(-c2cc3c(s2)-c2ccccc2CC3)o1	-0.4	x	64.5*	-7.3	-3.3
CC(C)(C)c1ccc(-c2csc(NNC3=NCCCCC3)n2)cc1	-1.6	x	88.7*	-4.9	1.7
CCCCn1c(=O)[nH]c2ccccc21	0.0	0.9	0.3	1.1	4.1
COc1ccccc1-n1c(=O)oc2ccc(Cl)cc2c1=O	0.1	0.9	96.0*	-12.2	-0.6
O=c1c(C(c2ccccc2)c2c(O)sc3ccccc3c2=O)c(O)sc2ccccc12	-2.0	x	91.7*	-6.4	5.8
Cc1noc(C)c1CSc1nc2ccccc2nc1NS(=O)(=O)c1ccc(Cl)cc1	0.5	0.9	97.8*	-7.7	10.1
Cc1ccc(-n2cnc3cc(NCc4cccs4)ccc32)cc1	-0.7	x	10.7	-1.0	3.6
Oc1ccc(-c2nc3ccc4ccccc4c3c3c2CCC3)cc1O	-1.1	x	x	x	x
CCCCCCn1c(NCC)nc2c1c(=O)n(C)c(=O)n2C	1.5	0.9	73.1*	-7.0	-1.6
O=C(O)c1cccc(CSc2nc(-c3ccc(Cl)cc3)cc(C(F)(F)F)n2)c1	-1.4	x	75.1*	-3.2	4.2
O=C(CN(Cc1ccco1)C(=O)CNS(=O)(=O)c1ccc(F)cc1)NCc1ccc(F)cc1	-1.5	6.1*	5.7	0.0	1.1
CCCn1c(=O)c(C(=O)Nc2nnc(C)s2)c(O)c2ccccc21	x	0.9	x	x	x
O=c1c2ccccc2sc2ccc(Cl)cc12	6.3	x	15.6	-2.8	x
CCOC(=O)CSc1nc2c(sc(=S)n2Cc2ccco2)c(=O)n1-c1ccccc1	x	0.8	x	x	11.4
SMILES	Phagocytosis inh	TNAP act mid DEA	Mac1 fbg inh	Mac1 fbg enh	FAK inh
C/C(=N\NC(=O)CCCOc1ccc(Cl)cc1C)c1ccc(C)o1	-0.9	x	x	x	x
CCOC(=O)Nc1ccc(S(=O)(=O)Nc2cc(C)on2)cc1	-1.1	1	5.7	1.1	-3.6
O=S(=O)(Nc1nc2ccccc2nc1NCc1ccco1)c1ccc(Cl)cc1	-0.5	0.8	x	x	-6.8
CSc1nnc(-c2cc3c(s2)-c2ccccc2CC3)o1	-0.8	x	3.6	5.0	1.8
Cc1nc2ccc(NC(=O)c3cc([N+](=O)[O-])cc([N+](=O)[O-])c3Cl)cc2s1	-6.2	x	84.2	-10.7	x
O=C(Oc1ccc(-c2nnco2)cc1)N(c1ccccc1)c1ccccc1	0.2	0.9	-37.1	0.1	0.1
COCCNC(=O)/C=C/c1c(Cl)cccc1Cl	-1.5	x	x	x	x
COc1ccc(Cl)cc1C(=O)NNC(=S)NC(=O)c1cc(-c2ccccc2)nc2ccccc12	-0.6	x	16.1	62.4*	-20.9
COc1cccc(C(=O)/C=C/Nc2cccc(O)c2)c1	0.5	x	90.7*	-7.3	3.5
Cc1cccc(NC(=O)CSc2nc3ccccc3c3nc(CCc4c(C)n[nH]c4C)nn23)c1	-2.0	x	8.7	33.6	4.0
Cc1ccnc2nc(C(=O)N3CCN(S(=O)(=O)c4ccccc4)CC3)nn12	-0.4	0.9	5.9	-1.0	-1.0
CCC(Sc1nnc(-c2ccc(C)c(Cl)c2)n1CC)C(=O)Nc1nccs1 (centres undefined)	-1.0	0.9	55.6*	-4.1	x
Cc1nc2n(n1)C(c1ccccc1)C1=C(CC(c3ccco3)CC1=O)N2 (centres undefined)	3.4	1	21.7	0.7	12.1
COc1ccc(C(C)=O)cc1COc1ccc(-n2cnnn2)cc1	0.1	x	5.8	2.8	-1.7
CC1(C)Cc2c(sc3ncn4nc(-c5ccco5)nc4c23)CO1	x	0.9	x	x	32.6*
CCOC(=O)Cc1ccc(NC(=O)c2ccc(C(C)(C)C)cc2)cc1	0.6	x	97.9*	-5.9	-1.2
O=[N+]([O-])c1ccc(N=NN(CCO)CCO)cc1	2.1	x	x	x	x
Cc1nn(-c2ccccc2)c(Cl)c1/C=C1\SC(=S)NC1=O	2.4	x	101.4*	-9.6	-1.2
COc1ccc(NS(=O)(=O)c2ccc(N3CCCC3)c(NC(=S)Nc3cccc(S(=O)(=O)N(C)C)c3)c2)cc1	-8.9	x	x	x	x
COc1cc(-c2nnc(CSc3nnc4nc(C)cc(C)n34)o2)cc(OC)c1OC	3.8	1	-7.8	-3.1	0.1
CN(C)/C=C(/C#N)C(=O)c1cccc(Oc2ccc(C(C)(C)C)cc2)c1	-1.0	x	82.4*	-7.5	-0.3
COc1ccc(N2CC(C(=O)Nc3ccccc3C(=O)NCc3ccco3)CC2=O)cc1 (centres undefined)	3.2	0.9	-24.9	0.1	1.7
CCOC(=O)c1c(C)[nH]c(C(=O)COC(=O)c2ccc(N3CCCC3=O)cc2)c1C	1.9	1	4.7	15.0	-1.9
CCCCNC(=O)c1sc(=S)n(-c2ccccc2OC)c1N	2.5	x	-18.9	4.6	4.3
Cc1cc(Br)ccc1OCC(=O)NNC(=O)c1cnccn1	-4.7	x	x	x	x
SMILES	Phagocytosis inh	TNAP act mid DEA	Mac1 fbg inh	Mac1 fbg enh	FAK inh
CCCCNC(=O)c1sc(=S)n2c1[nH]c(=O)c1ccccc12	-1.9	0.9	97.0*	-9.6	-3.1
CC(NC(=O)Nc1nnc(C(F)(F)F)s1)(C(F)(F)F)C(F)(F)F	-0.3	1	99.4*	-6.8	-3.8
Cc1ccc(NC2=C(N3CCCCC3)C(=O)c3ccccc3C2=O)cc1	3.1	x	14.4	-3.9	15.0
CCCCCOc1ccc(Br)cc1CSC(=N)N	25.8	x	104.6*	-5.3	x
N#Cc1cc([N+](=O)[O-])cnc1N(CCO)CCO	-7.9	x	x	x	x
O=C(NC1CCCCC1)c1sc(=S)n2c1[nH]c(=O)c1ccccc12	2.3	1	105.2*	-9.9	-17.9
COc1ccc(C(=O)Nc2ccccc2C(=O)N/N=C/c2ccco2)cc1	-0.9	x	x	x	x
O=[N+]([O-])c1ccc(N=Nc2ccc(O)cc2O)cc1	0.4	x	93.8*	-9.0	-0.2
COc1ccc(-n2c(C)cc(C(=O)COC(=O)Cn3cnc4ccccc43)c2C)cc1	-5.7	0.9	97.1*	-8.9	-4.9

Screening results as filed in PubChem BioAssay.
